Screens from PubChem BioAssay.
TGFb inhibitor – blocks TGF-b signaling; Potency, µM (doses to about 46.1 µM), for the others: at the highest dose activity, negative = inhibition, actives largely listed as inhibitors; 410,000 tested, 1.2% active; HepG2 CAGA-GFP TGF-b/SMAD3 reporter, GFP fluorescence, 18 h; TGF-beta stimulated, 500 pg/mL final; also: % is scaled to controls: 0 for no effect and ±100 for the full control effect; nearly all actives have a fitted effect of over 65% in size
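Read-out: total well GFP (ex488/em500-530) summed from mean per-cell fluorescence. Cells: HEPG2 CAGA-GFP, 1% FBS DMEM, 18 h at 37 degrees C with 500 pg/mL final TGF-beta. Unstimulated wells served as the full-inhibition control; stimulated DMSO wells = 0%.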
ATXN2 expr inh – reduces ATXN2 reporter expression in HEK-293 cells | HEK-293 ATXN2-luciferase reporter, luminescence, 24 h | Potency, µM (series often up to 57 µM), without a hit: at the top dose activity change, negative = inhibition, hits mostly inhibitors | 360,000 tested, 0.72% active; also: % is scaled to controls: 0 for no effect and ±100 for the full control effect; nearly all actives have a fitted effect of over 55% in size
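ATXN2-luciferase reporter cells (luciferase flanked by upstream and downstream ATXN2 gene portions) were treated 24 h at 37 °C with compounds at up to 57 uM. SteadyGlo luminescence gave expression; GF-AFC fluorescence gave viability.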
HepG2 tox – counter-screen for TGF-b inhibitors: cytotoxicity in HepG2 cells; Potency, µM (doses to about 46.1 µM), without a hit: at the top dose activity change, negative = cytotoxicity, most hits filed as cytotoxic; HepG2 CAGA-GFP viability, ATP luminescence, 18 h; 410,000 tested, 0.76% active
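HepG2 CAGA-GFP cells (1000/well, DMEM with 1% FBS) received compound, then TGF-beta at 500 pg/mL final, and were incubated 18 hours at 37 degrees C. Viability was read by CellTiter-Glo luminescence. Media-only wells were set as complete cell-killing and DMSO as no toxicity.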
Gal4-VP16 FLuc – Gal4-VP16 reporter inhibition counter-screen; Potency, µM (titrated, usually from 53.6 µM), without a hit: at the highest dose activity, negative = inhibition, most hits filed as inhibitors; AID 2546; 310,000 tested, 3.5% active; Drosophila S2 Gal4-VP16 UAS-luciferase, luminescence, 20 h;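 also: Gal4-VP16 expression switched on by copper sulfate through the metallothionein promoter; % is scaled to controls: 0 for no effect and ±100 for the full control effect; nearly all actives have a fitted effect of over 50% in size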
S2 tox – cell viability loss in ATXN counter-screen; S2 cells (HEK-293 line with an ATXN2-luciferase reporter) viability, CellTiter-Fluor protease fluorescence, 24 h; Potency, µM (highest dose often 56.7 µM), most hits filed as cytotoxic; 400,000 tested, 0.49% active; AID 651635; also: nearly all actives have a fitted effect of over 40% in size
RORgamma inh – ROR gamma (mouse) transcription inhibition. P51450. Drosophila S2 Gal4-RORgamma UAS-luciferase reporter, 20 h. Potency, µM (titrated, usually from 53.6 µM), inactives show at the top dose activity change, negative = inhibition, usual class: inhibitors. AID 2551. 310,000 tested, 5.4% active; also: % is scaled to controls: 0 for no effect and ±100 for the full control effect; nearly all actives have a fitted effect of over 60% in size
Target sequence (P51450 whole entry, looked up, the tested form may be a part): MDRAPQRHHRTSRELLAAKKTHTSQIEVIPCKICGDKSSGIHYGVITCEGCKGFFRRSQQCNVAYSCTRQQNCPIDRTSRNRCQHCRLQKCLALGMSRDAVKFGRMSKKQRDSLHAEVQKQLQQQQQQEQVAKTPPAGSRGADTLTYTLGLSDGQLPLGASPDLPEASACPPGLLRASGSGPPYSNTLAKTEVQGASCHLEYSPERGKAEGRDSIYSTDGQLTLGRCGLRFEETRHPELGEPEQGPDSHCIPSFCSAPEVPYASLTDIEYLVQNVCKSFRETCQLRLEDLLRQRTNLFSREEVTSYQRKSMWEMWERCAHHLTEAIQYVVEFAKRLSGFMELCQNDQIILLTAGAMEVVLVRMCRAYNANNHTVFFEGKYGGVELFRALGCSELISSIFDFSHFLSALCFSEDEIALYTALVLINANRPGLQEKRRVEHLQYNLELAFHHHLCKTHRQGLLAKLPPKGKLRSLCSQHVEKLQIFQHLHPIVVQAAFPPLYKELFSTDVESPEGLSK
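ROR gamma transcriptional activity was tracked as Gal4-UAS luciferase output in stably transfected Drosophila Schneider cells, with compound added 1 hr before 700 uM copper sulfate induction and a 20 hr ambient-temperature incubation.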
An asterisk follows results filed as active; [ ] = dose if it differs, or a comment. The list is not random: actives were taken first. Their share in the collection is about 6.3%. Calls follow the shape of the dose curve; as a rule, active = well fitted curve in the direction sought with a large enough effect; inconclusive = small, poorly fitted or top-dose-only effect, or another doubt; inactive = no such curve, though single readings can be large; an effect the other way counts as inactive or inconclusive. Potency is read from the fitted curve at half-maximal effect.

Results for CN(C)c1nc2cc3c(cc2cc1CN(CC1CCCO1)C(=O)/C=C/c1cccs1)OCO3 (centres undefined) ?
S2 tox: inactive

What do the screens show for `C/C(=N\O)[C@@H](C)NCC(C)(C)CN[C@H](C)/C(C)=N/O`?
ATXN2 expr inh: -11%; S2 tox: inactive

What do the screens show for `O=C(CCCCCCC(=O)NCc1ccccc1)NCc1ccccc1`?
TGFb inhibitor: 4%; ATXN2 expr inh: -10%; HepG2 tox: 10%; Gal4-VP16 FLuc: -16%; S2 tox: inactive; RORgamma inh: -7%

Results for N#CC(C(O)c1ccccc1)N1CCOCC1 (centres undefined) ?
TGFb inhibitor: -8%; HepG2 tox: -7%; S2 tox: inactive

Results for Cc1cc(NC(=S)Nc2ccc(C)c(Cl)c2)n[nH]1 ?
TGFb inhibitor: inconclusive; HepG2 tox: 0%; Gal4-VP16 FLuc: 1µM*; S2 tox: inactive; RORgamma inh: 0.35µM*

How did Cc1c(C(=O)Nc2nc3ccccc3[nH]2)cccc1[N+](=O)[O-] do in these assays?
TGFb inhibitor: 7%; ATXN2 expr inh: 31%; HepG2 tox: -2%; Gal4-VP16 FLuc: 10µM*; S2 tox: inactive; RORgamma inh: 7.9µM*

How did COc1ccc(NC(=O)CSc2cc(-c3ccccc3)nc(C)n2)cc1 do in these assays?
TGFb inhibitor: inconclusive; HepG2 tox: -8%

How did CCOc1cccc(CNCCO)c1OCc1ccc(Cl)cc1Cl do in these assays?
TGFb inhibitor: inconclusive; ATXN2 expr inh: -31%; HepG2 tox: -86%; Gal4-VP16 FLuc: -5%; S2 tox: inconclusive; RORgamma inh: 1%

Results for CCN(CC)c1ccc2c(C)cc(=O)oc2c1 ?
TGFb inhibitor: 28%; ATXN2 expr inh: 17%; HepG2 tox: -8%; Gal4-VP16 FLuc: 5%; RORgamma inh: -5%

How did Cc1ccc2sc(-c3ccc(N)cc3)nc2c1 do in these assays?
TGFb inhibitor: inconclusive; ATXN2 expr inh: inconclusive; HepG2 tox: -48%; S2 tox: inactive

Results for O=C(NC(=S)N(CCCCO)C1CCCCC1)c1sc2ccccc2c1Cl ?
TGFb inhibitor: inconclusive; ATXN2 expr inh: inconclusive; HepG2 tox: -28%; Gal4-VP16 FLuc: 0.89µM*; S2 tox: inconclusive; RORgamma inh: 0.1µM*

What do the screens show for `O=C(/C=C/c1ccc(Cl)cc1)Nc1nccs1`?
TGFb inhibitor: -16%; HepG2 tox: 7%; Gal4-VP16 FLuc: -5%; S2 tox: inactive; RORgamma inh: 8.9µM*

Results for COc1cccc(CNC(=S)Nc2ccc(Cl)cc2C)c1 ?
TGFb inhibitor: 1%; ATXN2 expr inh: -32%; HepG2 tox: 1%; Gal4-VP16 FLuc: 6.3µM*; S2 tox: inconclusive; RORgamma inh: 6.3µM*

Results for CCOC(=O)Cc1ccc(NC(=O)Nc2nnc(N3CCCCC3C)s2)cc1 (centres undefined) ?
TGFb inhibitor: 11µM*; HepG2 tox: -39%

How did COc1ccc(CNC(=O)c2ccc(Cn3nc(C)c([N+](=O)[O-])c3C)o2)cc1 do in these assays?
TGFb inhibitor: 9%; ATXN2 expr inh: -11%; HepG2 tox: 5%; Gal4-VP16 FLuc: 5µM*; S2 tox: inactive; RORgamma inh: 5.6µM*

Results for C=CCn1c(N)c(C(=O)NCC2CCCO2)c2nc3ccccc3nc21 (centres undefined) ?
TGFb inhibitor: inconclusive; ATXN2 expr inh: -16%; HepG2 tox: -2%; Gal4-VP16 FLuc: inconclusive; RORgamma inh: 13µM*

What do the screens show for `Cc1ccc(-c2n[nH]c(=S)n2/N=C/c2c(C)[nH]n(-c3ccccc3)c2=O)cc1`?
TGFb inhibitor: 0%; ATXN2 expr inh: 20%; HepG2 tox: -38%; Gal4-VP16 FLuc: -26%; S2 tox: inactive; RORgamma inh: 10µM*

Results for Cc1ccc2cc3cc(C(=O)NC4CC4)oc3nc2c1 ?
TGFb inhibitor: 9%; HepG2 tox: -9%; Gal4-VP16 FLuc: 6%; S2 tox: inconclusive; RORgamma inh: -21%

What do the screens show for `Cc1cccc(C)c1NC(=O)c1ccc([N+](=O)[O-])s1`?
TGFb inhibitor: inconclusive; HepG2 tox: -88%; Gal4-VP16 FLuc: inconclusive; S2 tox: inactive; RORgamma inh: -28%[10 µM]

What do the screens show for `CCSc1nnc(NC(=O)CSc2nccn2-c2cccc(C)c2)s1`?
TGFb inhibitor: -7%; ATXN2 expr inh: 1%; HepG2 tox: 2%; Gal4-VP16 FLuc: inconclusive; S2 tox: inactive; RORgamma inh: 11µM*

Results for COc1ccc2[nH]cc(CCNc3nc(-c4ccccc4CN(C)C)nc4ccccc34)c2c1 ?
Gal4-VP16 FLuc: -9%; RORgamma inh: 19%

How did c1ccc(CCNc2ccnc3cc4ccccc4cc23)cc1 do in these assays?
TGFb inhibitor: inconclusive; ATXN2 expr inh: inconclusive; HepG2 tox: 11µM*; Gal4-VP16 FLuc: inconclusive; RORgamma inh: inconclusive

Results for Cc1cc(C)c(NC(=O)CSc2nc(COc3ccccc3)nc3ccccc23)c(C)c1 ?
TGFb inhibitor: -5%; ATXN2 expr inh: -27%; HepG2 tox: -53%; Gal4-VP16 FLuc: 16µM*; S2 tox: inconclusive; RORgamma inh: inconclusive

What do the screens show for `Cc1ccccc1-n1sc2cc(F)ccc2c1=O`?
TGFb inhibitor: inconclusive; ATXN2 expr inh: inconclusive; HepG2 tox: -40%; Gal4-VP16 FLuc: 2.8µM*; S2 tox: inconclusive; RORgamma inh: 3.2µM*

How did CCOC(=O)C1=C(c2ccccc2)NC(=O)NC1c1ccc(OC)cc1OC (centres undefined) do in these assays?
TGFb inhibitor: 10%; ATXN2 expr inh: 5%; HepG2 tox: 7%; Gal4-VP16 FLuc: 9%; S2 tox: inactive; RORgamma inh: 1%

Results for Cc1[nH]n2c(=O)c3c(nc2c1-c1ccccc1)CCC3 ?
TGFb inhibitor: inconclusive; ATXN2 expr inh: -35%; HepG2 tox: -45%; Gal4-VP16 FLuc: inconclusive; S2 tox: inactive; RORgamma inh: 13µM*

What do the screens show for `Cc1cc(C(=O)Nc2ccccc2-c2nc(CNC(=O)C3(C)CCCCC3)c(C)o2)c(C)o1`?
S2 tox: inactive

Results for CN1OC[C@@H]2CN(Cc3ccccc3)[C@H](c3ccc(N4CCCCC4)cc3)C[C@@H]21 ?
TGFb inhibitor: inconclusive; ATXN2 expr inh: 13%; HepG2 tox: -35%; S2 tox: inactive
